ELG1 genotoxic = genotoxicity induction in ELG1-luciferase HEK293T cells | 1.3% of 330,000 active | AID 504466 | Potency, µM (titrated, usually from 46 µM), for the others: top-dose activity change, positive = activation, hits mostly activators | HEK293T ELG1-luciferase reporter, luminescence, 16 h; also: % of control where 0% means no effect; nearly all actives have a fitted effect of over 60% in size
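DMSO vehicle served as control against compound-treated ELG1-luciferase HEK293T cells; exposure lasted 16 hr at 37 °C and 5% CO2, followed by ONE-Glo luminescence detection after 30 min.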
Rab9 promoter act = activates the Rab9 promoter. Huh7 Rab9 promoter-luciferase reporter, luminescence, 24 h. Potency, µM (titrated, usually from 9.22 µM), for the others: top-dose activation, negative = inhibition, hits mostly activators. 2.8% of 320,000 active. AID 485297; also: % of control where 0% means no effect; nearly all actives have a fitted effect of over 60% in size
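Rab9 promoter-driven luciferase in stably transfected Huh7 cells; 1500 cells/well rested 2 h, exposed to compound in DMSO for 24 h at 37 °C, 5% CO2. Luminescence read 10 min after adding luciferase reagent at ambient temperature.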
FLuc counter = firefly luciferase modulation, counter-screen for miR-21 project; P08659; purified FLuc, Km substrates, luminescence inhibition; Potency, µM (titrated, usually from 57.5 µM), for inactives: top-dose activity change, negative = inhibition, actives largely listed as inhibitors; 6.9% of 360,000 active; AID 588342;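 also: plate controls were vehicle for no effect and reference inhibitor for full effect; nearly all actives have a fitted effect of over 55% in size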
Target sequence (P08659 whole entry, looked up): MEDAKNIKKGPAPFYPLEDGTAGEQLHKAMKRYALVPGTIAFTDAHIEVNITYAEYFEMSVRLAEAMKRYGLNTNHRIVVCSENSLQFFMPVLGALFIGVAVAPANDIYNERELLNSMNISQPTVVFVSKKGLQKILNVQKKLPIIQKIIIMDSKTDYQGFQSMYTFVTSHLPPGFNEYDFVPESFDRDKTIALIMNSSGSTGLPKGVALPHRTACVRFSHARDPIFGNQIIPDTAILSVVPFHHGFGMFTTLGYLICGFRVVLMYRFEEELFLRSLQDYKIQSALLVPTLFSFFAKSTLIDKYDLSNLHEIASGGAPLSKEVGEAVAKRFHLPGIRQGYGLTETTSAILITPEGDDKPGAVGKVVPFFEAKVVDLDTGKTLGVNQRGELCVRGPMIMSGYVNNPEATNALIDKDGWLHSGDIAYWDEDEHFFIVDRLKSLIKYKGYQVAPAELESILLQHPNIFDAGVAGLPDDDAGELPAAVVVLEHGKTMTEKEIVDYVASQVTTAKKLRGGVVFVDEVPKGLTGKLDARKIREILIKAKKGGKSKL
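Purified P. pyralis luciferase, 10 nM final, with Km-level 10 uM D-luciferin and 10 uM ATP in 50 mM Tris acetate pH 7.5, 10 mM Mg acetate, 0.01% Tween-20, 0.05% BSA; 6-point qHTS titration about 60 µM downward; luminescence read.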
NPC1 prom act = activates the NPC1 promoter. Potency, µM (top dose mostly 9.22 µM), for the others: top-dose activation, most hits filed as activators. 2.4% of 320,000 active. AID 485313. Huh7 NPC1 promoter luciferase reporter, 24 h; also: % of control where 0% means no effect; nearly all actives have a fitted effect of over 60% in size
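Luciferase expression driven by the NPC1 promoter was measured in stably transfected Huh7 cells after a 24 h compound incubation, using a luciferase reagent and a luminescence read.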
ELG1 DNA repair = blocks ELG1-dependent DNA repair in HEK293T cells. HEK293T ELG1-luciferase reporter, luminescence, 16 h; DNA damage induced by 5-fluorouridine. 2.3% of 330,000 active. Potency, µM (highest dose often 46.1 µM), without a hit: at the highest dose activity change, negative = inhibition, actives largely listed as inhibitors; also: % is scaled to controls: 0 for no effect and ±100 for the full control effect; nearly all actives have a fitted effect of over 55% in size
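Cells (2,000 per well) received 5-fluorouridine plus test compound or DMSO and were incubated 16 hr at 37 °C, 5% CO2. Luciferase activity was read by luminescence 30 min after ONE-Glo addition; signal suppression marked inhibition of damage-induced ELG1 function.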
SMN2 splice up = enhancers of SMN2 splice variant expression; 2.8% of 210,000 active; HEK293 SMN2-luciferase splicing reporter, luminescence, 30-36 h; Potency, µM (top dose mostly 46.1 µM), for inactives: top-dose activity change, positive = activation, usual class: activators; also: % of control where 0% means no effect; nearly all actives have a fitted effect of over 55% in size
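HEK293 cells carry an SMN2 minigene-luciferase reporter in which exon 7 inclusion puts luciferase in frame. Cells were seeded at 2000 cells/well, attached for 10-12 hours, then exposed to compounds for 30-36 hours at 37C before ONE-Glo luminescence.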
Starred values were filed as active, the others as inactive; [ ] = dose if it differs, or a comment. Only some compounds are listed: those with a hit (about 9.2% of all), similar ones and a draw of the others. Calls follow the shape of the dose curve; as a rule, active = well fitted curve in the direction sought with a large enough effect; inconclusive = small, poorly fitted or top-dose-only effect, or another doubt; inactive = no such curve, though single readings can be large; an effect the other way counts as inactive or inconclusive. Potency is read from the fitted curve at half-maximal effect.

For COc1ccc(Nc2nc(C(=O)N3CCc4cc(OC)c(OC)cc4C3)cs2)cc1 the results were ELG1 genotoxic -9%, Rab9 promoter act -5%, FLuc counter -6%, NPC1 prom act 3% and ELG1 DNA repair 16µM*.
CCc1nnc(NC(=O)c2ccc(S(C)(=O)=O)cc2)s1 was read as ELG1 genotoxic 13%, Rab9 promoter act 26%, FLuc counter 21µM*, NPC1 prom act inconclusive and ELG1 DNA repair inconclusive.
For O=[N+]([O-])c1cccc(-c2cc(-c3cc(Br)ccc3O)[nH]n2)c1 the results were ELG1 genotoxic -10%, Rab9 promoter act -1%, FLuc counter -11%, NPC1 prom act -3% and ELG1 DNA repair 16µM*.
`Cc1c(Cl)cccc1Nc1nn2c(=O)c3ccc(C(=O)N(C)Cc4ccccc4)cc3nc2s1` gave FLuc counter -5%.
Screening Clc1ccc(-c2cnc3ccccc3n2)cc1 returned ELG1 genotoxic inconclusive, Rab9 promoter act 4µM*, FLuc counter 4.8µM*, NPC1 prom act 3.2µM*, ELG1 DNA repair inconclusive and SMN2 splice up 13µM*.
CC(=O)c1cccc(Nc2nc(-c3cccnc3)cs2)c1 was read as ELG1 genotoxic 7%, Rab9 promoter act inconclusive, FLuc counter 11µM*, NPC1 prom act 3.5µM* and ELG1 DNA repair inconclusive.
COc1ccccc1-c1nnc(SCC(=O)Nc2ccccc2F)o1 was read as FLuc counter -12%.
For N#Cc1ccc(-c2cn3c(n2)SCC3)cc1 the results were ELG1 genotoxic inconclusive, Rab9 promoter act inconclusive, FLuc counter 19µM*, NPC1 prom act inconclusive and ELG1 DNA repair inconclusive.
For COc1cc(OC)cc(-c2nc(-c3ccccc3OC)no2)c1 the results were ELG1 genotoxic 8%, Rab9 promoter act 21%, FLuc counter -15%, NPC1 prom act 9%, ELG1 DNA repair 8% and SMN2 splice up 14%.
Screening O=C(N/N=C/C=C\c1ccco1)c1ccccn1 returned ELG1 genotoxic inconclusive, Rab9 promoter act 9%, FLuc counter inconclusive, NPC1 prom act inconclusive and ELG1 DNA repair inconclusive.
Cn1sc(NC(=O)c2cccc(Cl)c2)nc1=O was read as ELG1 genotoxic 13%, Rab9 promoter act 24%, FLuc counter 19µM*, NPC1 prom act inconclusive, ELG1 DNA repair inconclusive and SMN2 splice up 17%.
For CN1C(=O)C(CC(=O)O)S/C1=N\N=C\c1ccc(O)cc1O (stereo unspecified) the results were ELG1 genotoxic 0%, Rab9 promoter act 3%, FLuc counter 15µM*, NPC1 prom act -14% and ELG1 DNA repair 0%.
For CC(=O)Nc1nc2cc([N+](=O)[O-])ccc2s1 the results were ELG1 genotoxic 1%, Rab9 promoter act -1%, FLuc counter 5%, NPC1 prom act 0% and ELG1 DNA repair 18%.
O=C(Nc1onc2c1CCCC2)c1ccc(Cl)cc1 was read as FLuc counter 1.9µM* and SMN2 splice up 8.9µM*.
Screening COc1ccc2cc(C(=O)NCc3ccco3)c(=O)oc2c1 returned ELG1 genotoxic 5.8µM*, Rab9 promoter act inconclusive, FLuc counter 6µM*, NPC1 prom act inconclusive, ELG1 DNA repair inconclusive and SMN2 splice up 27%.
For CCN(CC)c1ccc(-n2cc3c(=O)n(C)c(=O)n(C)c3c2)cc1 the results were ELG1 genotoxic -2%, Rab9 promoter act 2%, FLuc counter inconclusive, NPC1 prom act -5%, ELG1 DNA repair -15% and SMN2 splice up 11%.
Screening CCCc1cc(=O)[nH]c(N/N=C/C=C\c2ccccc2)n1 returned ELG1 genotoxic -5%, Rab9 promoter act 7%, FLuc counter -15%, NPC1 prom act -2%, ELG1 DNA repair -14% and SMN2 splice up -16%.
Nc1cccnc1-n1nc(C(F)(F)F)cc1C(F)(F)F was read as ELG1 genotoxic -10%, Rab9 promoter act 2%, FLuc counter 1%, NPC1 prom act -4%, ELG1 DNA repair -27% and SMN2 splice up 16%.
Screening Cc1csc2nc(-c3cccc(NC(=O)c4ccc(S(N)(=O)=O)cc4)c3)cn12 returned FLuc counter 9.5µM*.
Screening CCOc1ccc(Nc2ncnc3ccc([N+](=O)[O-])cc23)cc1 returned ELG1 genotoxic -10%, Rab9 promoter act -6%, FLuc counter 1%, NPC1 prom act 15%, ELG1 DNA repair 9.2µM* and SMN2 splice up -23%.
CCN(CC)S(=O)(=O)c1cc(NC(=O)CSc2nnc(-c3cccs3)o2)ccc1C was read as ELG1 genotoxic 6%, Rab9 promoter act -7%, FLuc counter -18%, NPC1 prom act 0%, ELG1 DNA repair 23% and SMN2 splice up 29%.
COCCN1CC(CNC(=O)c2cc(COc3ccccc3SC)on2)CC1=O (stereo unspecified) was read as ELG1 genotoxic 3%, Rab9 promoter act 6%, FLuc counter -19%, NPC1 prom act -1% and ELG1 DNA repair 22%.
For O=C(c1ccco1)N1CCN(c2ccc(Cl)cc2)CC1 the results were ELG1 genotoxic inconclusive, Rab9 promoter act inconclusive, FLuc counter 17µM*, NPC1 prom act inconclusive, ELG1 DNA repair inconclusive and SMN2 splice up 11µM*.
`Cc1ccc(/C=N/N=C/c2ccc(C)cc2)cc1` gave ELG1 genotoxic 21µM*, Rab9 promoter act inconclusive, FLuc counter 2.4µM*, NPC1 prom act inconclusive, ELG1 DNA repair inconclusive and SMN2 splice up inconclusive.
Screening CC(C)(C)NS(=O)(=O)c1ccc(N2C(=O)c3ccccc3C2=O)cc1 returned ELG1 genotoxic -1%, Rab9 promoter act 2%, FLuc counter 5%, NPC1 prom act -5%, ELG1 DNA repair -11% and SMN2 splice up -2%.
COc1cccc(NC(=O)Nc2ccccc2C(N)=O)c1 was read as ELG1 genotoxic 0%, Rab9 promoter act -5%, FLuc counter 21µM*, NPC1 prom act -2%, ELG1 DNA repair 18% and SMN2 splice up 22%.
CCc1ccc(OCC(=O)Nc2ccncc2)c(Br)c1 was read as ELG1 genotoxic inconclusive, Rab9 promoter act 0%, FLuc counter 3.4µM*, NPC1 prom act 1% and ELG1 DNA repair inconclusive.
